From PubChem BioAssay
HCMV inh = human cytomegalovirus inhibition | hit rate 4.5% among 410,000 | HFF cells, HCMV-luciferase reporter, 72 h; stronger effect = lower value | activity change, negative = inhibition, % at 57.5 µM; in the data active = activity change below about -60%; inconclusive = no clear call, values can overlap the other calls; inactive = above about -39%
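Inhibition of viral replication was scored as loss of reporter luminescence in HFFs infected with HCMV-luciferase (MOI 1 PFU/cell) for 72 h; compounds tested at 2 doses, normalized to buffer and Salinomycin controls.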
Pf growth 48h = P. falciparum growth inhibition at 48 hours (one generation) | AID 504832 | hit rate 5.9% among 310,000 | P. falciparum luciferase growth in erythrocytes, 48 h | Potency, µM (highest dose often 28.7 µM), usual class: inhibitors
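Erythrocytes infected with P. falciparum carrying an integrated firefly luciferase reporter (2% hematocrit, 0.1% parasitemia final) were exposed to compounds in RPMI 1640 with 0.5% Albumax at 37 C, 5% CO2. Growth inhibition was scored as reduced luminescence.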
HCV inhibitor = inhibitors of hepatitis C virus infection. Potency, µM (top dose mostly 41.8 µM), actives largely listed as inhibitors. hit rate 3.4% among 340,000. Huh7.5.1 HCVcc-Cre infection, luciferase reporter, 44 h. AID 651820
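Luciferase read-out (15 sec integration) after a 15 min room-temperature substrate step quantifies HCVcc-Cre infection. Cells, 1,000 per well, had compound added 4 h post-plating, then virus at ~0.5 moi, and were cultured 44 h.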
Pf growth 96h = P. falciparum growth inhibition at 96 hour, primary screen for plastid delayed-death inhibitors | AID 504834 | P. falciparum luciferase reporter growth, 96 h | Potency, µM (titrated, usually from 28.7 µM), hits mostly inhibitors | hit rate 6.9% among 320,000
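Compounds incubated with erythrocytes infected by luciferase-expressing P. falciparum (2% hematocrit, 0.05% parasitemia final) for 96 hours, 37 C in 5% CO2. Growth inhibition scored as decreased luciferase luminescence.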
Hits are given with their value; - = inactive; ? = inconclusive; . = not tested or not shown; ! = a repeat was not active; [ ] = another dose, or the depositor's remark. This is a sample that favours compounds with a hit; in the whole collection about 13% have one here. Unless noted, calls come from the whole dose curve; as a rule, active = well fitted inhibition curve with a large enough effect; inconclusive = small, poorly fitted or top-dose-only effect, or another doubt; inactive = no such curve, though single readings can be large or run the other way.

SMILES	HCMV inh	Pf growth 48h	HCV inhibitor	Pf growth 96h
Cc1ccc(S(=O)(=O)N2CCCCC2)cc1NC(=O)c1ccc2c(c1)OCO2	?	-	-	-
CCC(=O)N1CCc2cc(OC)c(OC)cc2C1COc1ccccc1OC (centres undefined)	-	?	-	-
CC(C)(C)c1ccc(C(=O)c2c[nH]c(C(=O)NCCCn3ccnc3)c2)cc1	-	12µM	-	7.4µM
C[C@@H]1O[C@@H](O[C@@H]2C=C3CCC4C(CC[C@]5(C)[C@@H](c6ccc(=O)oc6)CC[C@]45O)[C@@]3(C)CC2)[C@H](O)[C@H](O)[C@H]1O (some centres undefined)	-99	-	?	?
CCCCCCC(=O)N1CCC(c2nc3c(nnn3Cc3ccccc3Cl)c(=O)[nH]2)CC1	-	13µM	?	?
O=C(CSc1nc2ccccc2c(=O)[nH]1)NCc1ccc(Cl)cc1	-	.	-	-
Cc1cc2nc(N3C(=O)CNC3=S)sc2cc1C	-	-	-	-
CC(=O)Nc1ccc(NS(C)(=O)=O)cc1	-	.	-	4.7µM
CC[C@@H]1CCC[C@@H](O)[C@@H](C)C(=O)O[C@H](C)[C@@H](C)C/C=C(C)/C(OC)=C\C(=O)N(C)C([C@@H](C)CC)C(=O)N(C)[C@@H](C(C)C)C(=O)N(C)[C@@H](COC)C(=O)N2CCC[C@H]2C(=O)N(C)[C@@H](C(C)C)C(=O)N2CCC[C@H]2C(=O)O1 (some centres undefined)	-102	.	.	.
Cc1csc(SCC(=O)Nc2cccc(C)c2C)n1	-64	-	-	-
Cn1nnnc1SCC(=O)c1cccs1	-	-	-	-
CN1C(=O)C(n2ccc3ccccc32)c2cccc(F)c21 (centres undefined)	-	.	.	.
CC(=O)Nc1ccc(SCC(=O)OCC(=O)NC(=O)NCc2ccco2)cc1	-	-	-	9.3µM
Cc1cccn2c(=O)c(/C=C(\C#N)C(=O)NC3CCS(=O)(=O)C3)c(N3CCC(C(N)=O)CC3)nc12 (centres undefined)	?	-	-	-
COc1ccc(-c2cc(-c3ccccc3)nc3c2COc2ccc(F)cc2-3)cc1	-	.	.	.
CCOc1ccc2c(c1)c(=O)c(S(=O)(=O)c1ccccc1)cn2CC(=O)Nc1ccccc1OC	-	.	.	.
CC(C)Oc1ccc(CNC(=O)C2CCN(C(=O)N3CCOc4ccc(Cl)cc43)CC2)cc1	-	.	.	.
S=C(Nc1cccc2ccccc12)NN1CCCCCC1	-63	.	-	.
S=c1[nH]cnc2scc(-c3ccccc3)c12	-77	?	-	0.33µM
COc1ccc(Cl)cc1Nc1ncnc2c1nc1n2CCCC1	-	.	.	.
Cc1cc(C)cc(NC(=O)CCCN2C(=O)C(c3ccccc3)Oc3cccnc32)c1 (centres undefined)	-	?	?	3.7µM
Cc1cccc(C2CC3(CC(C)(C)NC(=S)N3)Oc3cc(O)ccc32)c1 (centres undefined)	-	?	10µM	-
CC(C)CNC(=O)C1CCCN(C(=O)NCc2ccccc2)C1 (centres undefined)	-	-	-	4.7µM
O=C(Nc1cccnc1)c1ccc(N2CCCC2)c([N+](=O)[O-])c1	-	-	11µM	-
CCOC(=O)c1c(NC(=O)Cc2coc3cc(C)cc(C)c23)sc2c1CCC2	-	.	.	.
SMILES	HCMV inh	Pf growth 48h	HCV inhibitor	Pf growth 96h
Cc1cc(NCC2CCCCC2)nc2ccccc12	-	3.3µM	?	?
COc1ccc(C(=O)N2CCN(C(=O)COc3ccccc3)CC2)cc1OC	-	.	.	.
CCOc1ccc(-c2nc3c(c(CC)nn3-c3ccccc3)c3cc(OC)c(OC)cc23)cc1	-	.	.	.
O=C(CSc1cn(CCNC(=O)c2c(F)cccc2F)c2ccccc12)Nc1ccc(F)cc1	-	.	.	.
Cc1cc(N/N=C/c2ccccc2Cl)nc(NCc2ccccc2)n1	-	1.5µM	?	?
COC1=CC(=O)OC(c2cccc(Cl)c2)C1 (centres undefined)	-	.	.	.
O=C(NNC(=O)c1cccc(S(=O)(=O)N2CCc3ccccc32)c1)c1ccccc1	?	-	5µM	-
CCCCCCNc1c([N+](=O)[O-])cc(C)cc1[N+](=O)[O-]	-69	.	-	.
O=C(Nc1ccccc1N1CCCCC1)c1ccc([N+](=O)[O-])o1	-	10µM	?	8.3µM
CCOc1ccc(C(=O)NC(=S)N(Cc2ccccc2)Cc2ccccc2)cc1	-	?	-	2.6µM
Cc1ccccc1NS(=O)(=O)c1ccc(C(=O)N2CCN(c3ccccc3O)CC2)cc1	-	13.1µM	?	5.22µM
Cc1sc(NC(=O)CCl)c(C(=O)c2ccccc2)c1C	-	13µM	?	-
CCOC(=O)NC1(C(F)(F)F)NC(=O)N(c2ccc(C)c(C)c2)C1=O (centres undefined)	-	.	.	.
O=C(Oc1cccc(C(=S)N2CCOCC2)c1)c1ccc([N+](=O)[O-])cc1	-	-	-	-
CC(=O)Nc1ccc(C(=O)NCCCOC(C)C)cc1	?	-	-	-
CN(C)c1ccc(NC(=O)Cn2cc(S(=O)(=O)Cc3ccccc3Cl)c3ccccc32)cc1	-	.	.	.
COc1cccc(/C=C2\SC(=S)N(CCCC(=O)N3CCCCC3)C2=O)c1	-	?	12.6µM	?
Cc1cc(C)nc(N2CCCC(C(=O)Nc3ccc4nc(C)c(C)nc4c3)C2)n1 (centres undefined)	-	12µM	5.6µM	.
COc1ccc(CCNC(=O)CSc2ccsc2[N+](=O)[O-])c(OC)c1	-	?	-	1.65µM
COc1ccc(CCNc2nc3cc(OC)c(OC)cc3c3nc(-c4cccnc4)nn23)cc1OC	-	.	.	.
CCOC(=O)[C@]12CCC=C1N(Cc1ccc(Cl)cc1Cl)C(=O)[C@H](CC(=O)NCc1cccc3ccccc13)C2	-	.	.	.
CC(=O)c1ccc(N2CCN(C(=O)CCCCn3c(=O)[nH]c4ccccc4c3=O)CC2)cc1	-	.	.	.
CCOc1ccc(CN2CCN(C(=O)c3ccccc3)CC2)cc1	-	-	11µM	-
CCOc1ccc(S(=O)(=O)NCCC(=O)N2CC=C(c3ccccc3)CC2)cc1	?	9.28µM	22.4µM	?
CC1(C)CC2CC(C)(CN2S(=O)(=O)c2ccc(C(=O)Nc3cccc(S(=O)(=O)N4CCOCC4)c3)cc2)C1 (centres undefined)	-92	2.9µM	11µM	?
SMILES	HCMV inh	Pf growth 48h	HCV inhibitor	Pf growth 96h
CN(Cc1ccccc1)c1ccc(-c2nc(-c3ccco3)no2)cc1[N+](=O)[O-]	-	.	.	.
Cc1ccc(NC(=S)NNC(C)(C)C)cc1	?	13.1µM	-	5.86µM
CCC(C)[C@H](NC(=O)NCCCOC(C)C)C(=O)OC (some centres undefined)	-	-	-	11.7µM
COc1cc2c(cc1OC)C(COc1ccccc1OC)N(C(=O)c1ccco1)CC2 (centres undefined)	-	?	-	6.6µM
Cc1ccc(C)c2c1[nH]c1ccc([N+](=O)[O-])cc12	-	-	10µM	.
Cc1ccccc1Nc1c(-c2ccncc2)nc2ccc(Cl)cn12	-61!	?	-	-
COc1ccc(S(=O)(=O)NCCc2csc3nc(-c4ccccc4)nn23)cc1OC	-	.	.	.
CN1CCN(/N=C/c2ccc(-c3ccccc3)cc2)CC1	-85	-	-	-
Cc1ccc(OCC(=O)OCc2cc(=O)n3nc(C4CCCCC4)sc3n2)cc1C	-	.	.	.
Cc1ccc(C)c2c1cc(C)c1nnc(SCc3ccccn3)n12	-	?	-	-
Oc1ccc(-c2n[nH]c(=S)n2-c2ccc3c(c2)OCCO3)c(O)c1	-101	0.41µM	-	0.066µM
